HSF1 inh – HSF1 inhibition; activity change, negative = inhibition, % at 7.5 µM (by protocol); NIH3T3-HGL HSE-luciferase, MG132-induced, luminescence 8 h; active compounds read low; AID 2098; actives 0.77% (n = 300,000);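 active means more than half of replicate wells show activity change below -50%, luminescence cut by over half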;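 further: luciferase reports HSF-1 transcriptional activity via heat shock element; 0% = median of DMSO wells and -100% = zero luminescence signal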
HSF-1 act – increases HSF-1 driven luciferase reporter signal. activation, % at 9 µM. NIH3T3-HGL HSF-1 luciferase reporter, MG132, 8 h; 100% = twice DMSO control signal. actives 1.7% (n = 300,000);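 active means mean replicate activation of at least 50% with a set share of replicates each reaching 50%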;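 further: 0% = median of the neutral control wells and 100% = twice that signal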
AHR activator – activates the human aryl hydrocarbon receptor. activation, % at 5 µM. P35869. actives 2.5% (n = 320,000). AHR-responsive luciferase reporter cells, luminescence; in the data active means activation above about 47%;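 further: 0% = vehicle wells and 100% = reference agonist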
Target sequence (P35869 whole entry, looked up): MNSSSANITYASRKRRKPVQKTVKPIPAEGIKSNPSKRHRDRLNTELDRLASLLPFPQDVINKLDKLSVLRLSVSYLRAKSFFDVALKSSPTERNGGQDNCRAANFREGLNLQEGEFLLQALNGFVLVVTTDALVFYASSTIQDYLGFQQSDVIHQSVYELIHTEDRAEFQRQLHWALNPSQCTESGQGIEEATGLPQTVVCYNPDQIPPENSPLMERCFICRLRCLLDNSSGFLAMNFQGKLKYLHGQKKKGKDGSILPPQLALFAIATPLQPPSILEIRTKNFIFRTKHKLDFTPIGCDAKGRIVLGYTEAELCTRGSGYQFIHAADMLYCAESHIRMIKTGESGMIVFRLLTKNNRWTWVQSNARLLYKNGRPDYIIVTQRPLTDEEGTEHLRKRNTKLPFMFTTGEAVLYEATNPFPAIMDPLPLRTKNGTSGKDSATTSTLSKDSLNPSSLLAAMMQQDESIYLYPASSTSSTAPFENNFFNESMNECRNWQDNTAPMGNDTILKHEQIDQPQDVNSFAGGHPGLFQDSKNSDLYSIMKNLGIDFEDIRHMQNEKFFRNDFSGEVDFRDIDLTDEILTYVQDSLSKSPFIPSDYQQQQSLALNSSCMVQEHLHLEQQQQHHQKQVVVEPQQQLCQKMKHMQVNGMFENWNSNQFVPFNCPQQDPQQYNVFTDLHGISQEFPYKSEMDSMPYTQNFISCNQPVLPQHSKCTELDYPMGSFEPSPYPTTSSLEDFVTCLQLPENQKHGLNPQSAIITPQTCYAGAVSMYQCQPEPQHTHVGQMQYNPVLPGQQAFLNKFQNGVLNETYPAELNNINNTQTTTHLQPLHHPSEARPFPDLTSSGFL
FXN GAA850 act – frataxin GAA850 promoter activation; HEK293 lucGAA850 FXN promoter luciferase reporter, 24 h; percent of 10 µM SAHA response; activation, % at 6 µM; actives 0.56% (n = 360,000); AID 540364;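 active means activation above the average of all compounds screened plus 3 SD, cutoff fixed separately per campaign, cut at about 7.5% in these data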;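 further: 0% = DMSO wells and 100% = 10 µM SAHA wells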
The depositor's hits bear a star; nt = no result given. This is a sample that favours compounds with a hit; in the whole collection about 4.6% have one here.

SMILES | HSF1 inh | HSF-1 act | AHR activator | FXN GAA850 act
C=CCOc1ccc(/C=C/C(=O)OCC(=O)NCC2CCCCC2)cc1 | -68* | -76 | -1 | 0
CCCn1nnc(NC(=S)NC(=O)c2ccccc2OC)n1 | nt | nt | 57* | 2
Cc1cccc(/C=C/c2nc3ccccc3c(=O)[nH]2)c1 | 14 | 3 | -4 | -2
Cc1ccc(OCc2nnc(SCC(=O)Nc3cccc4ccccc34)n2-c2ccccc2)cc1 | 26 | 73* | 6 | -1
COc1cccc(N2CCN(Cc3nnnn3C3CCCCC3)CC2)c1 | -60* | -68 | 1 | -1
O=C(c1cnn2c(C(F)F)cc(C3CC3)nc12)N1CCCC1 | -8 | 0 | 2 | -2
O=S(=O)(c1cccs1)N1CN(Cc2ccco2)c2nc3ccccc3nc21 | 13 | 6 | 17 | 6
COc1ccc(Br)cc1C(=O)N/N=C/c1ccc2c(c1)n(C)c(=O)n2C | 0 | 6 | -9 | 0
COc1cccc2cc(-c3nnc(-c4ccccc4)o3)c(=O)oc12 | -57* | -54 | 0 | 4
N/C(=N\OC(=O)c1ccc(Cl)c(Cl)c1)c1cccc(CSc2ccccn2)c1 | -1 | -4 | 5 | 4
Cc1ccc(CC2SC(=Nc3ccccc3)N(c3ccccc3)C2=O)cc1 (centres undefined) | 26 | 59* | 2 | 1
Cc1ccc(CCNC(=O)Cn2cccc2)cc1 | 25 | 52* | 4 | 2
Cc1ccc(CS(=O)(=O)Cc2ccc(C(=O)NCCCN3CCOCC3)o2)cc1 | -9 | -4 | 0 | -1
CCOc1ccc(CCNC(=O)CN(C)S(=O)(=O)c2cccc3nsnc23)cc1OCC | -24 | -39 | 1 | -1
COc1ccc(CNC(=S)Nc2ccccc2C)cc1 | -9 | 0 | 0 | 2
Cc1ccccc1-c1cnc(C(O)c2ccccc2)[nH]1 (centres undefined) | nt | nt | nt | 4
O=S1(=O)c2cccc3cccc(c23)N1Cc1nnc(-c2ccccc2Br)o1 | 55 | 73* | -3 | 0
O=C(NC1=NCCS1)C1COc2ccccc2O1 (centres undefined) | -51* | -59 | 0 | -10
Cc1ccc(CNC(=O)CS(=O)(=O)Cc2nc(-c3ccccc3F)oc2C)cc1 | 29 | 57* | 2 | 0
CCN(C(=O)COC(=O)CNC(=O)c1ccc(C)c(C)c1)C1CCS(=O)(=O)C1 (centres undefined) | -1 | -5 | 1 | -2
COc1ccc(N(C)C(=O)Cn2c(=O)oc3ccccc32)c(OC)c1 | -9 | -3 | 2 | 0
Cn1c(-c2ccccc2)cnc1SCc1nc2ccccc2c(=O)[nH]1 | 67 | 104* | 6 | 6
Cc1nc(N)sc1C(=O)N/N=C/c1ccccc1[N+](=O)[O-] | 31 | 34 | 58* | 6
Cc1c(C2Nc3ccccc3C(=O)N2O)cnn1C (centres undefined) | 3 | 31 | 36 | 2
Cc1cccc(-c2nc(Nc3ccc(N4CCOCC4)cc3)c3ccccc3n2)c1 | 4 | 18 | 56* | 0
SMILES | HSF1 inh | HSF-1 act | AHR activator | FXN GAA850 act
CCCOc1ccc(N2CC(C(=O)NC(C)C)CC2=O)cc1 (centres undefined) | -60* | -69 | 12 | -1
COC(=O)CCC/C=C1/SCC(NC(=O)c2ccccc2)C1NC(C)=O (centres undefined) | 4 | 14 | -2 | 0
CCOC(=O)N1CCC2CC1c1cc(Cl)ccc12 (centres undefined) | nt | nt | nt | 0
Cc1ccc(N/C=C/C(=O)c2ccccc2)cc1Br | 16 | 22 | 55* | 3
C/C=C/Cn1c(SCc2ccccc2)nc2c1c(=O)[nH]c(=O)n2C | 11 | 2 | 12 | 6
O=C(Nc1ccccc1)c1cccc2c(Br)cccc12 | -10 | -2 | 57* | 1
COc1ccc(CNC(=O)c2c(C)oc3c2C(=O)c2ccccc2C3=O)cc1 | 12 | 32 | 5 | -1
Cc1ccc(C(=O)Nc2cccc(C(F)(F)F)c2)cc1NC(=O)c1c[nH]c2cc(C(F)(F)F)ccc2c1=O | nt | nt | 58* | 2
Cc1ccc(N=Nc2c(C)[nH]n(-c3ccccc3)c2=O)cc1Br | -2 | 6 | 22 | 1
Cc1ccccc1-n1c(SCc2ccccn2)nc2n[nH]c(C)c2c1=N | -5 | -1 | 66* | 6
CC(=O)c1cc(C)c(OC(=O)c2ccccc2)c(C)c1 | nt | nt | nt | 5
CCc1ccc(S(=O)(=O)Nc2ccc(O)c3ccccc23)cc1 | 25 | 78* | 27 | 4
COC(=O)c1ccc2c(=O)n(-c3ccccc3)c(SCN3C(=O)c4ccccc4C3=O)nc2c1 | 2 | -1 | 0 | 1
O=C(CSc1nnc(NC(=O)c2ccccc2[N+](=O)[O-])s1)NCC1CCCO1 (centres undefined) | -4 | -13 | 0 | -2
Cc1ccc(C(=O)N/N=C\c2cccs2)cn1 | -5 | -8 | 4 | 2
COC(=O)c1ccccc1NC(=O)c1c(Br)cnn1C | 2 | -2 | 3 | 0
Cn1c(N)c(C(=O)Nc2ccc(-c3ccccc3)cc2)sc1=S | -52* | -63 | 2 | 1
O=C(Nc1cccc(-c2nn[nH]n2)c1)c1ccc(Br)s1 | -5 | 25 | -1 | 2
O=C(c1ccc(-c2ccccc2)cc1)c1ccc([N+](=O)[O-])cc1 | 6 | 2 | 1 | nt
CC(C)C(=O)Nc1ccc2nn(-c3ccc(F)cc3)nc2c1 | 15 | 21 | -4 | 3
COc1cc(C(=O)Nc2ccccc2NC(=O)c2cc(OC)c(OC)c(OC)c2)cc(OC)c1OC | -69* | -73 | 2 | 3
COC(=O)C1=CN(c2ccc(F)cc2)C=C(C(=O)OC)C1c1ccc([N+](=O)[O-])cc1 | 1 | -8 | nt | 3
Cc1ccc(-c2cc(-c3ccccc3[N+](=O)[O-])[nH]n2)c(O)c1 | 14 | 39 | 60* | 2
Cc1ccc(C(O)CN2C3=NCCN3c3ccccc32)cc1 (centres undefined) | 2 | 4 | 5 | -1
CC(C)c1nnc(SCc2ccc(CSc3nnc(C(C)C)n3N)cc2)n1N | 26 | 80* | 5 | 2
SMILES | HSF1 inh | HSF-1 act | AHR activator | FXN GAA850 act
O=C(CCc1nc(-c2ccccc2F)no1)NC1CCN(Cc2ccccc2)CC1 | 0 | 21 | 2 | -2
COc1ccccc1-c1nnc(NC(=O)C(C)SC2=NCCS2)s1 (centres undefined) | 1 | -10 | 57* | 1
O=c1oc(-c2cccs2)nc2sc3c(c12)CCCC3 | 36 | 63* | 4 | -1
COc1ccc(S(=O)(=O)N2CCCC2C(=O)NCc2cccs2)cc1 (centres undefined) | 3 | 5 | -1 | 1
CC1CCN(c2ccc(-c3ccc(NC(=O)C(F)(F)F)cc3)nn2)CC1 | -8 | -18 | 50* | -2
CC(=O)Nc1ccc(C(=O)Nc2ccc3c(c2)OCO3)cc1 | 6 | 11 | 11 | 1
c1ccc(-c2cc(-c3nnco3)c3ccccc3n2)nc1 | 2 | 3 | 62* | -1
COc1ccccc1OCCNc1cc(N2CCCCC2)ccc1[N+](=O)[O-] | 24 | 29 | 69* | 5
